# Results: PubChem BioAssay AID493194 (Broad Institute, 2011)
# Measured potencies and affinities stand elsewhere. Records with an inconclusive call do not appear. Activity calls are given as the source filed them.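 The calls were made as follows: active = a valid curve of falling signal whose half-effect concentration is at most ten times the top tested dose; inconclusive = flat curve at 30 to 70% inhibition, or poor fit; inactive = signal rise, flat within 30%, or potency beyond limit.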
# Biological target: Scavenger receptor class B member 1 (Mus musculus) (UniProt Q61009)
# Assay: inhibitors of SR-BI mediated HDL lipid uptake, dose response, ldlA[mSR-BI] cells, fluorescence, cherry pick (AID 493194);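 also: CHO cells lacking LDL receptor and overexpressing mouse SR-BI; cellular uptake of fluorescently labeled HDL measured as cell fluorescence; 0% = median of neutral control wells and -100% = median of positive control wells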
# Conditions: CHO ldlA[mSR-BI] DiI-HDL uptake fluorescence, 3 h; series mostly up to 35 µM; activity change, negative = inhibition: at the top concentration
# Chain of Scavenger receptor class B member 1 (Mus musculus) (Q61009 whole entry, looked up): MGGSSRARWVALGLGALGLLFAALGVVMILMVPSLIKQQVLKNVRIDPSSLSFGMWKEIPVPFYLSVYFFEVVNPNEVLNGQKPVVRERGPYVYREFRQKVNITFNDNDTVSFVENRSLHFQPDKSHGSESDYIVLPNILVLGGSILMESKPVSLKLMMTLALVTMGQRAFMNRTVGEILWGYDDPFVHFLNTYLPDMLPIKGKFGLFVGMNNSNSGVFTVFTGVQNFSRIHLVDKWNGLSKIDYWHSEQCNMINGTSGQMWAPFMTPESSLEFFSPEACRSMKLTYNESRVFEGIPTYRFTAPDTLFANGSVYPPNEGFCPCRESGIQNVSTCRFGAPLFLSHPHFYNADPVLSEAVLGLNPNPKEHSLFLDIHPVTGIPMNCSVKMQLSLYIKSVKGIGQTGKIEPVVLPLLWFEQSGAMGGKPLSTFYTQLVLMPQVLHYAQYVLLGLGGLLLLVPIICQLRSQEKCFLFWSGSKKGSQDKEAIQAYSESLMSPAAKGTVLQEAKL
row,Structure (SMILES),"activity change, negative = inhibition"
1,COc1ccc(CN2CCN(C(=O)c3ccc(S(=O)(=O)NCc4ccco4)cc3)CC2)cc1F,1.25% (inactive)
2,Cn1c(CCN2CCN(c3ccccn3)CC2)nc2cc(NS(=O)(=O)c3ccc(Cl)cc3)ccc21,-2.37% (inactive)
3,Cc1ccc(Sc2nc(-c3ccccc3)nnc2C(F)(F)F)cc1,51.4% (inactive)
4,COCCCNc1nc2c(-c3cccc(C)c3)nnn2c2ccccc12,-9.49% (inactive)
5,CCC(C(=O)NC1CCCC1)N(C(=O)Cn1nnc(-c2ccc(OC)c(OC)c2)n1)c1cccc(O)c1 (centres undefined),-29.5% (inactive)
6,Cc1ccc(C)c(N2CCN(CCCNC(=O)Cn3c(=O)c4cccn4c4cccnc43)CC2)c1,2.88% (inactive)
7,O=C(Nc1cccc(Cl)c1)Nc1sccc1-c1nc2ccccc2s1,-30.2% (inactive)
8,CC(C)(C)NC(=O)N1CCN(c2ncccc2C(F)(F)F)CC1,-35.7% (inactive)
9,COc1ccc(C2c3sc(=O)[nH]c3SC3C4CCC(C4)C23)cc1OC (centres undefined),-8.15% (inactive)
10,O=C(C[C@H]1C/C=C\CCC(=O)OC[C@H]2CCCN2C1=O)NCCO,127% (inactive)
11,CC(=O)Nc1nc(-c2ccccc2)nc(-c2ccccc2OC(C)=O)n1,-22.1% (inactive)
12,O=C(c1ccc(S(=O)(=O)NCc2ccco2)cc1)N1CCN(Cc2ccccc2F)CC1,-13.8% (inactive)
13,O=C(c1ccc(S(=O)(=O)NCc2ccco2)cc1)N1CCN(Cc2ccc3c(c2)OCO3)CC1,-9.81% (inactive)
14,Cc1cccc(N2CCN(C(=O)Cn3cccc3C(=O)c3ccccc3)CC2)c1C,-20.2% (inactive)
15,N#CCCN(C(=O)COC(=O)CCc1c[nH]c2ccccc12)c1ccc(F)cc1,-3% (inactive)
16,Cc1nc2c(cnn2-c2ccccc2Cl)c(=O)n1-c1ccc(N2CCC(C)CC2)cc1,-33.4% (inactive)
17,COc1ccccc1NC(=O)CN1CCN(CC(=O)Nc2ccc(OCc3ccccc3)cc2)CC1,21.2% (inactive)
18,O=C(NC1CCCCC1)C(c1ccc2ncccc2c1)N(Cc1ccco1)C(=O)c1ccc2c(c1)OCCO2 (centres undefined),-4.36% (inactive)
19,O=C(Nc1ccc(-c2nc3ccccc3o2)c(O)c1)c1cc(-n2cnnc2)ccc1Cl,2.5% (inactive)
20,CC[C@@H](C)[C@H](NC(=O)Cc1c(C)c2cc3c(C)c(C)oc3c(C)c2oc1=O)C(=O)O,4.74% (inactive)

row,Structure (SMILES),"activity change, negative = inhibition"
1,O=C(O)CC(C(=O)Nc1cccc(C(F)(F)F)c1)C1CCCO1 (centres undefined),95.2% (inactive)
2,O=C(Nc1ccccc1F)c1ccc2c(c1)CCN2S(=O)(=O)c1ccccc1,-8.1% (inactive)
3,O=C(c1cccc(Cl)c1)N1CCC2CC1c1cc(-c3ccccc3)ccc12 (centres undefined),-5.35% (inactive)
4,Cc1ccsc1-c1nc(-c2ccccc2)c(-c2ccccc2)[nH]1,-8.96% (inactive)
5,Cc1sc(NC(=O)CN2CCOCC2)nc1-c1ccc2c(c1)CCN2S(=O)(=O)c1ccccc1,-0.043% (inactive)
6,Cc1ccc(NS(=O)(=O)c2ccc(C(=O)NNC(=O)c3ccccc3O)cc2)cc1,14.7% (inactive)
7,CCCn1c(=O)[nH]c(=O)c2c1nc(-c1ccc(OC(F)(F)C(F)C(F)(F)F)cc1)n2CCOC (centres undefined),-12% (inactive)
8,CN(C)S(=O)(=O)N1CCN(C(=O)N(c2ccccc2)c2ccccc2)CC1,-4.43% (inactive)
9,Cc1ccccc1C(=O)N1CCc2cc(-c3nc(NC(=O)Cc4ccc5c(c4)OCO5)sc3C)ccc21,2.62% (inactive)
10,COc1ccc(-c2csc(N3CCN(c4cc(C)nc5ccccc45)CC3)n2)cc1OC,-1.93% (inactive)
11,Cc1ccccc1NC(=O)N(CCc1nc2ccccc2[nH]1)Cc1ccccc1,-0.001% (inactive)
12,Cc1c(C(=O)CN2CCCC(C)(C)C2)c2ccccc2n1C,34.2% (inactive)
13,CN(C(=O)COn1nnc2ccc(S(=O)(=O)N3CCOCC3)cc21)c1ccccc1,-9.75% (inactive)
14,CC(C)OC(=O)c1cccc(C(=O)Nc2cccc(NC(=O)c3cccc(C(=O)OC(C)C)n3)n2)n1,4.41% (inactive)
15,CC(C)C(=O)Nc1nc(-c2ccc3c(c2)CCN3C(=O)C2CC2)cs1,62.6% (inactive)
16,CCOC(=O)C(C)(C)Sc1nc2c(cnn2-c2ccc(F)cc2)c(=O)[nH]1,-12.7% (inactive)
17,CC(=O)c1ccc(N2CCN(C(=O)/C=C/c3ccc(S(=O)(=O)NCc4ccco4)cc3)CC2)cc1,-2.67% (inactive)
18,COc1ccc(CCNC(=O)c2ccc3c(c2)N(Cc2ccc(F)cc2)CCS3)c(OC)c1,3.53% (inactive)
19,COc1cc(NC(=O)c2cc(-n3cnnc3)ccc2Cl)cc(OC)c1,20% (inactive)
